NR1D1 modulator: modulators of human Rev-erb alpha DNA binding; Rev-erbα–FITC-DNA binding, fluorescence polarization, 90 min; activity, % at 10 µM; 370,000 compounds, 0.79% hits;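 active = activity above about 14%, limit read from the data; passing the limit was not always enough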
Target sequence (P20393 whole entry, looked up): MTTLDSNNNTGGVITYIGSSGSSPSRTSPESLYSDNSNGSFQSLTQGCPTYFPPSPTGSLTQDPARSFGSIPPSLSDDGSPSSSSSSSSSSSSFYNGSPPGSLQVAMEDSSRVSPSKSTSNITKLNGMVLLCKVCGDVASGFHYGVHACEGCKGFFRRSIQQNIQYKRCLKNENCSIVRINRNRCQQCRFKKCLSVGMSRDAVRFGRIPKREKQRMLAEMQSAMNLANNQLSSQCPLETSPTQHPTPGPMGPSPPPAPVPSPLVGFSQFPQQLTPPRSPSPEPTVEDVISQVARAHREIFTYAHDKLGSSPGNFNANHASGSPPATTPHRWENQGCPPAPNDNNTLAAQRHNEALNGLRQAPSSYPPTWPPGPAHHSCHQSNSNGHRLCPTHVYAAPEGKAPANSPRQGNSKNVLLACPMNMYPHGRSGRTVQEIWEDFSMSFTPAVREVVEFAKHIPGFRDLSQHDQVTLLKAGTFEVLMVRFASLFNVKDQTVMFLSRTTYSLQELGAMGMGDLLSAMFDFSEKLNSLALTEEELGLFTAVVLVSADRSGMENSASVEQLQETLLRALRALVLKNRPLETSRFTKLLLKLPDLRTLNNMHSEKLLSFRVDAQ
DAX1 inh-1: inhibitors of human orphan nuclear receptor DAX1 (NR0B1) | inhibition, % at 6.75 µM | HEK293 Gal4-DAX1 luciferase reporter, luminescence | 340,000 compounds, 0.99% hits;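 active = inhibition above the mean over all tested compounds plus 3 SD, cut at about 4.2% in these data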;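 also: inhibition shows as a rise in luminescence from relieved DAX1 repression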
ssDAF12 agonist: activates DAF-12 receptor from parasite S. stercoralis; HEK293 ssDAF-12/GRIP1 lit1-tk-luc reporter, luminescence; % of 3 µM dafachronic acid response; activation, % at 6.8 µM; 370,000 compounds, 1% hits;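 active = activation above the mean over all tested compounds plus 3 SD, cut at about 0.9% in these data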
DAX1 inh-2: blocks DAX1 repression of SF-1 activated StAR promoter; HEK293T StAR-luciferase reporter, SF-1/DAX-1 repression relief; inhibition, % at 6.8 µM; 370,000 compounds, 1.1% hits;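 active = inhibition above the mean over all tested compounds plus 3 SD, cut at about 3.6% in these data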;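 also: higher inhibition means more luminescence from relief of DAX-1 repression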
hgDAF12 agonist: activates the H. glycines DAF-12 receptor ligand-binding domain; HEK293 GAL4-hgDAF12 UAS-luciferase reporter, agonist luminescence; normalized to butyrate control; activation, % at 6.8 µM; 370,000 compounds, 1.8% hits;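 active = activation above a cutoff set at the mean of all screened compounds plus 3 SD, cut at about 10% in these data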
hcDAF-12 act: activates DAF-12 receptor from parasite H. contortus; 370,000 compounds, 1.4% hits; activation, % at 6.8 µM; HEK293 hcDAF-12 lit1-tk-luc reporter, luminescence; 0% DMSO, 100% Δ7-dafachronic acid;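 active = activation above the mean of all tested compounds plus 3 SD, cut at about 5.5% in these data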
Hits are given with their value; . = inactive; / = no result shown. In the library only some 4.8% were active in any assay of this set; here they are far more common.

SMILES	NR1D1 modulator	DAX1 inh-1	ssDAF12 agonist	DAX1 inh-2	hgDAF12 agonist	hcDAF-12 act
CCCc1nc2ccc(C(=O)OC)cn2c1Cc1ccc(C)cc1	.	/	.	.	.	.
O=C([C@@H]1C[C@H]1c1ccccc1)N1CC[C@H]2[C@H](CCCN2Cc2cc(F)cc(F)c2)C1	.	/	.	.	.	.
COC(=O)C1=C(C)N(Cc2cccc(C(F)(F)F)c2)C(=NCc2ccc(OC)cc2)NC1c1ccc(F)cc1 (stereo unspecified)	.	/	.	.	.	.
O=C(CSc1nccc(=O)[nH]1)c1cc2ccccc2o1	.	.	1.3	.	11	.
COc1ccc(N=Nc2ccc(N)nc2N)cc1	.	4.6	.	.	11	.
Cc1nn(-c2ccc(Cl)cc2)c(N)c1C(O)(CSc1nccn1C)C(F)(F)F (stereo unspecified)	.	.	1.0	.	.	.
CC1CCC2(CCC(=O)N2CCCOC(=O)NC(C)(C)C)CC1 (stereo unspecified)	.	/	.	.	.	.
Cc1ccsc1/C=N/n1c(-c2ccccc2)n[nH]c1=S	.	.	.	.	.	.
COc1cccc(C(=O)COC(=O)c2cccs2)c1	.	.	.	.	.	.
CCCCCCCCN1C(=O)[C@@H](CC(=O)N2CCOCC2)C[C@@]2(C(=O)OC)C1=C[C@H](C(C)C)O[C@@H]2C1CC1	.	/	.	.	.	.
Cn1c(/N=C/c2cc(Cl)ccc2O)nc2ccccc21	.	/	1.6	.	.	6.5
O=C(CCc1ccccc1)Nc1ccc2ccccc2n1	.	.	.	.	12	.
COC(=O)C1CN(Cc2ccc(C)cc2)CCS(=O)(=O)N1Cc1cn(Cc2ccc(Cl)cc2)nn1 (stereo unspecified)	.	/	.	.	.	.
CN(C)CCCN(C(=O)c1ccc(S(=O)(=O)N(C)C)cc1)c1nc2cc3c(cc2s1)OCO3	.	.	1.5	.	.	.
Cc1ccccc1-c1nnc(-c2ccccc2C)o1	.	.	.	.	11	.
Cc1ccc(-c2cn(-c3ccccc3F)c(=S)[nH]2)cc1	.	4.4	.	.	11	.
CCOC(=O)N1CCC(N2CC34C=CC(O3)C(C(=O)Nc3ccc(C)cc3)C4C2=O)CC1 (stereo unspecified)	.	4.5	.	.	.	.
CCc1ccccc1NC(=O)C1CCN(C(=O)c2cccs2)CC1	.	4.4	.	.	.	.
CC1(C)CC(=O)C(N=Nc2cccc([N+](=O)[O-])c2)=C(O)C1	.	6.1	.	.	.	.
O=C(O)c1ccc(C=Nn2c(-c3ccc(F)cc3)n[nH]c2=S)cc1	.	/	.	.	.	.
CCOC(=O)/C(C#N)=C/c1cn(CCC(=O)O)nc1-c1ccc(OC)cc1	.	6.6	.	.	.	.
CC1CCCC(C)N1CCCNC(=O)CN1C(=O)c2cccnc2Oc2ccc(Cl)cc21 (stereo unspecified)	.	.	.	.	.	.
c1ccc(-c2nnc(-c3ccccc3)o2)cc1	.	4.6	1.2	.	11.6	5.9
Cc1cc(N2CCN(S(C)(=O)=O)C[C@@H]2C)ccc1N1CCN(Cc2ccccc2)[C@@H](C)C1	.	/	.	.	.	.
O=C(c1ccc(Cl)s1)N1CCCC1	.	.	.	.	.	.
SMILES	NR1D1 modulator	DAX1 inh-1	ssDAF12 agonist	DAX1 inh-2	hgDAF12 agonist	hcDAF-12 act
COc1cccc(OCCCCSc2ncccn2)c1	.	.	.	.	.	.
CN[C@H]1C[C@H]2c3[nH]c4c(-c5ccc6c(c5)OCO6)cccc4c3CCN2C[C@H]1[C@H](C)O	.	/	.	.	.	.
O=C(COC(=O)[C@H](Cc1c[nH]c2ccccc12)NC(=O)c1ccc(Cl)cc1)Nc1ccc2c(c1)OCO2	.	.	.	.	11	.
O=C(Nc1nccs1)c1ccc2nccnc2c1	.	4.6	.	.	.	.
COc1ccc(CCC[C@H](CCC(=O)N(c2ccccc2)c2ccccc2)CCc2ccccc2)cc1	.	/	.	.	.	.
CN1C(=O)C[C@@](C#N)(C(=O)NCCc2ccccc2)[C@H]1c1ccccc1	.	/	.	.	.	.
C=CCN(CC=C)C[C@@H]1CSCCS(=O)(=O)N1	.	/	.	.	.	.
CCc1ccc(Nc2nc(C)cc(C)n2)cc1	.	.	.	.	11	.
Cc1noc(N)c1C(=O)Nc1ccc(C(C)(C)C)cc1	.	.	.	.	13	.
O=C(N[C@H](C(=O)N1CCC[C@H]1C(=O)NCCc1ccccc1Cl)c1ccccc1)c1cccs1	.	/	.	.	.	.
Cc1ccccc1-n1c(Cn2c(=O)sc3ccccc32)nnc1SCC(N)=O	.	4.6	.	.	.	.
COc1ccc(NC(=O)CCCn2c(=O)oc3ccccc32)cc1Cl	.	.	.	.	.	6.4
C=CCN1C(=O)[C@H](CC(=O)NCC2CCCCC2)[C@@]2(C(=O)OCC)CCCC=C12	.	/	.	.	.	.
NC[C@H]1O[C@H](O[C@H]2C(O[C@@H]3O[C@H](CO)[C@@H](O)[C@H]3O)[C@@H](O)[C@H](N)C[C@@H]2N)[C@H](N)[C@@H](O)[C@@H]1O (stereo partly specified)	.	/	/	/	/	/
O=C(N/N=C/c1ccc(Br)cc1)c1ccc(F)cc1	.	.	.	.	.	.
O=C1Cc2ccccc2C(=O)N1OCc1ccc(Cl)cc1	.	.	0.9	.	.	.
COc1ccccc1N1CCN(CCCCOc2c(OC)cccc2OC)CC1	.	.	.	.	.	.
CCn1c(SCc2ccc(C(C)(C)C)cc2)nnc1-c1ccc(C(C)(C)C)cc1	.	/	.	.	.	.
O=C(COc1ccc(S(=O)(=O)N2CCc3ccccc32)cc1Cl)NCc1ccccn1	.	.	0.9	.	.	.
Cc1cccnc1NC(=S)Nc1ccc(Br)cc1Cl	.	6.7	.	.	12	.
CNC(=O)c1ccccc1C1(O)c2ccccc2CCc2ccccc21	.	/	.	.	.	.
O=C(Oc1cc2oc(=O)c3c(c2cc1Cl)CCCC3)c1ccco1	.	4.7	.	.	.	.
CC(Sc1nnc(C2CC2)n1-c1ccccc1)C(=O)N1CCCC1 (stereo unspecified)	.	.	.	.	13	.
COCCN1Cc2cc(C(=O)OC)c3c(c2C1=O)c1cc(F)ccc1n3S(=O)(=O)c1ccc(C)cc1	.	/	.	.	.	.
Cn1nc(N)c2ncc(-c3ccc(Cl)cc3)nc21	.	.	.	.	11.2	.
CC1CC(C)CN(CCCNC(=O)CN2C(=O)CSc3ccc(S(=O)(=O)N4CCCCC4)cc32)C1 (stereo unspecified)	.	.	.	3.6	.	.
CC(=O)Cn1cnc2sc(-c3ccccc3)cc2c1=O	.	.	.	.	11	.
Cc1cc(-c2nc3ncccc3o2)ccc1NC(=O)CC(C)C	.	.	.	3.9	.	.

Bioassay records: PubChem, several laboratories
